Source: PubChem (National Center for Advancing Translational Sciences (NCATS))
This is a sample that favours compounds with a hit; in the whole collection about 12% have one here.
AmpC inh detg: blocks E. coli AmpC beta-lactamase in detergent assay; AmpC hydrolysis of nitrocefin, absorbance 480 nm, 0.01% Triton; 0.041% of 370,000 active; P00811; Potency, µM (top dose mostly 114 µM), for the others: at the top dose activity change, negative = inhibition, hits mostly inhibitors;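 further: 0% = no-compound wells and -100% = no-enzyme wells; nearly all actives have a fitted effect of over 25% in size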
Target sequence (P00811 whole entry, looked up): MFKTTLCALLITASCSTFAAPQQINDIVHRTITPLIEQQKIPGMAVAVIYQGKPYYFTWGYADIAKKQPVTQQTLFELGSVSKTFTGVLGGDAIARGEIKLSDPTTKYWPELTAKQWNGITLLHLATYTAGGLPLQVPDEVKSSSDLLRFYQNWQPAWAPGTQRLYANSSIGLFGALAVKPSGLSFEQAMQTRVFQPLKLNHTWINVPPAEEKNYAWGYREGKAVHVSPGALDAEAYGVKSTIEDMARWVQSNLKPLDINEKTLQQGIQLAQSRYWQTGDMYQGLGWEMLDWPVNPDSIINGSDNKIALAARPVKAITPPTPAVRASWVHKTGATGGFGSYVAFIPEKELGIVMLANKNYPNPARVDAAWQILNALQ
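AmpC (5.3 nM in the dispensed reagent) in 20 mM phosphate pH 7.0 with 0.01% (detergent screen) or 0.0001% Triton X-100 was preincubated with compounds for 15 min at room temperature. Nitrocefin was then added from an 800 uM solution, and hydrolysis was followed at 480 nm.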
AmpC inh no detg: inhibitors of E. coli AmpC beta-lactamase without detergent. AmpC nitrocefin hydrolysis, absorbance 480 nm, 0.0001% Triton. Potency, µM (highest dose often 57.1 µM), without a hit: at the top dose activity change, negative = inhibition, hits mostly inhibitors. 0.52% of 330,000 active. AID 485341;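 further: plate controls were no compound for no effect and no enzyme for full effect; nearly all actives have a fitted effect of over 20% in size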
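AmpC (5.3 nM in the dispensed reagent) in 20 mM phosphate pH 7.0 with 0.01% (detergent screen) or 0.0001% Triton X-100 was preincubated with compounds for 15 min at room temperature. Nitrocefin was then added from an 800 uM solution, and hydrolysis was followed at 480 nm.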
Pf growth 96h: P. falciparum growth inhibition at 96 hour, primary screen for plastid delayed-death inhibitors; 6.9% of 320,000 active; AID 504834; Potency, µM (series often up to 28.7 µM), for inactives: at the top dose activity change, negative = inhibition, actives largely listed as inhibitors; P. falciparum luciferase reporter growth, 96 h; further: on the % scale 0 is the no-effect control and ±100 the full control effect
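96 h incubation, 37 C, 5% CO2, of luciferase-reporter P. falciparum-infected RBCs (2% hematocrit, 0.05% parasitemia final) with test compounds; endpoint luminescence.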
Sm TGR inh: inhibitors of Schistosoma mansoni thioredoxin glutathione reductase; AID 485364; Potency, µM (highest dose often 114 µM), without a hit: at the top dose activity change, negative = inhibition, hits mostly inhibitors; 3% of 360,000 active; purified TGR, DTNB reduction, TNB absorbance 405 nm; Q962Y6; further: on the % scale 0 is the no-effect control and ±100 the full control effect; nearly all actives have a fitted effect of over 60% in size
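Kinetic colorimetric format: TGR-catalysed, NADPH-driven DTNB reduction monitored via TNB absorbance. Enzyme dispensed at 20 nM; compound exposure 15 min at room temperature before reaction start.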
Pf growth 48h: inhibits P. falciparum growth in the first generation, 48 h; P. falciparum luciferase growth in erythrocytes, 48 h; Potency, µM (series often up to 28.7 µM), without a hit: top-dose activity change, negative = inhibition, actives largely listed as inhibitors; 5.9% of 310,000 active; further: on the % scale 0 is the no-effect control and ±100 the full control effect
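Erythrocytes infected with P. falciparum carrying an integrated firefly luciferase reporter (2% hematocrit, 0.1% parasitemia final) were exposed to compounds in RPMI 1640 with 0.5% Albumax at 37 C, 5% CO2. Growth inhibition was scored as reduced luminescence.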
SARS PLP yeast: inhibitors of SARS-CoV papain-like protease in yeast; Potency, µM (highest dose often 32.9 µM), for the others: at the highest dose activity, positive = growth rescue, actives largely listed as activators; S. cerevisiae expressing SARS-CoV PLpro, growth rescue; 0.19% of 330,000 active; AID 485353; calls by dose curve; further: 0% is about no effect; nearly all actives have a fitted effect of over 55% in size
Numbers without * were called inactive; ? = inconclusive; . = no result given; [ ] = dose if it differs, or a comment. Unless noted, the call rests on the fitted dose curve; in most records, active means well fitted curve in the direction sought with a large enough effect; inconclusive means small, poorly fitted or top-dose-only effect, or another doubt; inactive means no such curve, though single readings can be large; an effect the other way counts as inactive or inconclusive. Potency means the concentration at half of the fitted maximal effect.

SMILES | AmpC inh detg | AmpC inh no detg | Pf growth 96h | Sm TGR inh | Pf growth 48h | SARS PLP yeast
CCOc1ccccc1CNC(=O)c1cnc2sc(N3CCCCCC3)nn2c1=O | -6.2% | . | . | -15.6% | . | .
O=C(CCN1C(=O)S/C(=C\c2cccs2)C1=O)NC1=NCCS1 | -3.1% | 22.4µM* | -22.7% | -0.7% | -0.3% | -20.8%
O=C(NCc1ccc(F)cc1)c1ccc2c(c1)N(Cc1c(F)cccc1Cl)C(=O)CS2 | -0.1% | . | . | 1.6% | . | .
CCc1cc2c(COC(=O)c3cccc(NS(C)(=O)=O)c3)cc(=O)oc2cc1O | -12.2% | -53.7% | 5.22µM* | 8.7% | ? | -13.2%
Cc1nc2ncnn2c(C)c1CCC(=O)NCCCN1CCN(c2cccc(Cl)c2)CC1 | -0.6% | 45.2% | ? | 79.4µM* | ? | -0.9%
COc1ccc(OC)c(C2CC(=O)N3CN(c4ccccc4F)CSC3=C2C#N)c1 (centres undefined) | -4.1% | -44.4% | ? | 15.8µM* | . | 12.3%
O=C(CSc1nnc(-c2ccncc2)n1Cc1ccco1)OC1CCCCC1 | 6.8% | 33.4% | . | 39.8µM* | -3.1% | 0.0%
CCOc1cc(-c2ccc(OC(=O)c3ccc(C)cc3)c(OC)c2)cc(=O)c2c(C)oc(C)c12 | -6.5% | . | . | -26.9% | . | .
Cc1ccccc1N(CC(=O)NCc1ccco1)C(=O)CNS(=O)(=O)c1ccc(F)cc1 | -5.7% | 1.4% | -19.0% | 39.8µM* | 0.0% | 1.6%
COc1ccccc1CNC(=O)Cn1c(=O)oc2cc(S(=O)(=O)NCc3ccccc3)ccc21 | 3.5% | . | . | 2.1% | . | .
O=c1c(Cl)c(N2CCN(S(=O)(=O)c3ccc(F)cc3)CC2)cnn1-c1cccc(Cl)c1 | 1.3% | 1.8% | 6.57µM* | 14.5% | 8.28µM* | 13.8%
CCN(c1ncnc2c1cnn2-c1cc(Cl)ccc1C)C1CCCCC1 | 6.4% | . | . | 0.4% | . | .
O=C(NC1CCC(CC2CCC(NC(=O)C(Cl)Cl)CC2)CC1)C(Cl)Cl (centres undefined) | -6.8% | -8.6% | -1.6% | -2.5% | 29.4% | 5.2%
CCCCn1c(CN2CCN(C(=O)c3ccco3)CC2)nc2c1c(=O)n(C)c(=O)n2C | 6.4% | 40.9% | 13.1µM* | 2.8% | ? | -21.1%
O=C(c1cccs1)N1CCCC(c2nc3c(nnn3Cc3ccccc3)c(=O)[nH]2)C1 (centres undefined) | -10.3% | 1.6% | 5.86µM* | -1.3% | 8.28µM* | -4.3%
C/C(CCc1oc2ccccc2c1-c1ccc(C)o1)=N/O | -9.0% | -0.7% | 18.8% | 20µM* | 7.2% | -17.8%
CC(=O)Nc1ccc(NC(=O)C2CCN(C(=O)c3cccs3)CC2)cc1 | ? | 0.8% | 46.7% | 0.0% | 16.5% | 0.3%
CN(Cc1ccccc1)C(=O)c1cccc(N2C(=O)C3CC=CCC3C2=O)c1 (centres undefined) | -8.5% | 15.2% | -6.7% | -11.7% | -11.1% | 0.5%
O=C(OCCN1CCOCC1)c1ccc(OCCN2CCOCC2)cc1 | -12.9% | -5.9% | 35.4% | 2.6% | . | 3.6%
Cc1ccc(C)c(S(=O)(=O)N2CCN(C(=O)c3ccccc3Cc3ccccc3)CC2)c1 | -17.6% | 29.9% | ? | -1.9% | 11.7µM* | 2.3%
CC1=C(C(=O)Nc2ccccc2C)C(c2sccc2C)n2ncnc2N1 (centres undefined) | -1.5% | . | . | -1.4% | . | .
CC(C)c1ccc(-n2nnnc2SCC(=O)NC2CC2)cc1 | 0.3% | -18.9% | ? | 1.8% | ? | 3.1%
CC(=O)c1cc2c(cc1N/C(=N/S(=O)(=O)c1ccc(F)cc1)c1ccccc1)OCO2 | 1.4% | . | . | -0.6% | . | .
Cc1ccc(S(=O)(=O)N/N=C/c2cccc3c2OCCO3)cc1 | -17.6% | -53.5% | 2.08µM* | -9.0% | 1.5% | 6.3%
Cc1ccc(Cn2c(=O)n(Cc3ccco3)c(=O)c3sc4ccccc4c32)cc1 | -10.1% | . | . | 2.2% | . | .
SMILES | AmpC inh detg | AmpC inh no detg | Pf growth 96h | Sm TGR inh | Pf growth 48h | SARS PLP yeast
C[N+]1(C2CCC3CCCC2C3O)CCCC1 (centres undefined) | -4.4% | -2.8% | ? | -7.4% | ? | -16.2%
COc1cc(CNc2ccc(N3CCCC3)cc2)cc(Cl)c1OC | 8.0% | -10.7% | 40.0% | . | 3.29µM* | -1.4%
O=C(CCCc1nc(-c2ccc(Cl)cc2)no1)NC1CCCC1 | -7.7% | 31.1% | 4.65µM* | -6.5% | -20.1% | -0.3%
Cc1cc(NC(=O)c2cc(C3CC3)on2)n(-c2ccccc2)n1 | ? | -7.1% | 2.62µM* | -9.3% | 13.2% | -7.3%
O=C(O)CSc1c2c(nc3cc(C(=O)Nc4ccc(F)c(Cl)c4)ccc13)CCCC2 | 1.7% | -25.8% | 1.04µM* | -16.8% | 5.6% | -3.0%
CCc1ccc(S(=O)(=O)c2nnn3c2nc(Nc2cc(OC)cc(OC)c2)c2cc(Cl)ccc23)cc1 | 1.0% | . | . | 5.8% | . | .
CC(C)c1ccc(CN(C(=O)/C=C/c2ccco2)C2CCS(=O)(=O)C2)cc1 (centres undefined) | -4.7% | 48.7% | 14.6% | 3.55µM* | 3.6% | 0.0%
COc1ccc(C2C(=O)N(C3CCCCC3)CC(=O)N2CCc2ccc(C)cc2)cc1OC (centres undefined) | 1.6% | . | . | 54.3% | . | .
COc1cc(O)c(C(CCN2CCOCC2)c2cc(OC)c(OC)c(OC)c2)c(OC)c1 (centres undefined) | 1.0% | 34.0% | ? | -27.0% | ? | 1.6%
CCCNS(=O)(=O)c1cccc(C(=O)OCc2cc(=O)oc3cc(OC)ccc23)c1 | -8.5% | -17.9% | ? | 4.2% | ? | -4.1%
CCCC(=O)N1c2ccccc2[C@@H](N(C(C)=O)c2ccccc2)C[C@H]1C | -12.4% | 41.3% | ? | 0.0% | ? | -0.8%
COCCN=C1N[C@@H](c2ccc(Br)cc2)C(C(=O)OC)=C(C)N1Cc1ccccc1 | ? | -13.2% | ? | 15.1% | ? | 0.7%
COc1cc(OC)c(NC(=O)N2CCc3c(sc4c3CCCC4)C2c2ccccc2)cc1Cl (centres undefined) | -3.4% | . | . | -3.4% | . | .
Cc1ccccc1NC(=S)c1nc2ccccc2[nH]1 | 1.6% | -29.3% | -21.1% | -0.1% | 3.29µM* | .
CCCS(=O)(=O)c1nc(S(=O)(=O)c2ccc(C)cc2)c(N2CCc3ccccc3C2)s1 | ? | -19.5% | ? | 25.1µM* | 2.33µM* | -15.6%
COc1ccc(Nc2ccc(C(F)(F)F)cc2[N+](=O)[O-])cn1 | 0.8% | -2.0% | -7.8% | -16.9% | -9.5% | -4.4%
